Measurements reported in PubChem BioAssay (NCI).
About 79,000 compounds went through this panel and 15% of them were active in at least one assay; those are over-represented in the sample as a whole. The source made the active and inactive calls. Rule as the data show it: active = growth inhibition above about 70%; inactive = the rest.

Tests used:
[1] = NCI Yeast Anticancer Drug Screen. Data for the rad50 strain (AID 155);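 also: 0% = growth of vehicle-only cultures of the same strain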; conditions: S. cerevisiae rad50 strain growth inhibition; at 50.0 µM; active compounds read high
Outline: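 Readout: growth inhibition relative to vehicle-treated cultures. Compound exposure was carried out in a genetically defined yeast strain deficient in DNA damage repair.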

[2] = NCI Yeast Anticancer Drug Screen. Data for the mec2-1 strain (AID 157); conditions: S. cerevisiae mec2-1 strain, at 50.0 µM, active compounds read high
Outline: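 Using mec2-1 yeast: add compound, measure growth, express inhibition versus vehicle-treated cultures.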

[3] = NCI Yeast Anticancer Drug Screen. Data for the sgs1 mgt1 strain (AID 161);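 also: 0% = growth of cultures given vehicle only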; conditions: S. cerevisiae sgs1 mgt1 strain, at 50.0 µM, active compounds read high
Outline: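 Growth of a repair-deficient yeast mutant was monitored after compound treatment and expressed as inhibition relative to vehicle-treated cultures.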

[4] = NCI Yeast Anticancer Drug Screen. Data for the cln2 rad14 strain (AID 165);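 also: 0% = growth equal to vehicle treated cultures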; conditions: S. cerevisiae cln2 rad14 strain, at 50.0 µM, active compounds read high
Outline: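 Yeast strain cln2 rad14, bearing defects in cell cycle control and DNA repair, serves as the test system; values reflect growth inhibition compared with vehicle.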

[5] = NCI Yeast Anticancer Drug Screen. Data for the bub3 strain (AID 167); conditions: S. cerevisiae bub3 mutant strain, at 50.0 µM, active compounds read high
Outline: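 Readout: yeast growth inhibition, expressed relative to vehicle-only wells. The test organism is a mutant strain from a panel with lesions in DNA repair or checkpoint genes.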

[6] = NCI Yeast Anticancer Drug Screen. Data for the mlh1 rad18 strain (AID 175); conditions: S. cerevisiae mlh1 rad18 strain growth inhibition; at 50.0 µM; active compounds read high
Outline: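 Steps: expose repair-defective yeast to compound; measure growth; express inhibition against vehicle-treated controls.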

Measured: growth inhibition

Cn1c(=O)c2c(nc(CN3CCOCC3)n2C)n(C)c1=O
inactive: [1] -1.35% | [2] -11.2% | [3] 3.55% | [4] -25.4% | [5] 3.6% | [6] 7.2%

CC1CC[P+](C)(c2ccccc2)c2ccccc21 (stereo not given)
inactive: [1] 26% | [2] 15.7% | [3] 1.6% | [4] -4.6% | [5] 2.75% | [6] 20.6%

Cc1nn(C(=O)CC(=O)Nc2ccc(Cl)cc2)c(C)c1N=Nc1ccccc1F
inactive: [1] -40% | [2] -25.5% | [3] -60.6% | [4] -12.4% | [5] -28.4% | [6] -43%

COC(=O)NC(Nc1ccc(Cl)cc1Cl)(C(F)(F)F)C(F)(F)F
inactive: [1] 44.6% | [2] 6.7% | [3] 12.2% | [4] 20.6% | [5] 30.1% | [6] 16.6%

CCOC(=O)C1=C(C)N(NC(N)=O)C2(N)N(NC(N)=O)C(C)=C(C(=O)OCC)C12C#N (stereo not given)
inactive: [1] -6.95% | [2] 21.9% | [3] 17.6% | [4] 4.3% | [5] 10.6% | [6] -12.1%

c1ccc2c(c1)C1C3c4ccccc4C1C1C2C31
inactive: [1] 5.1% | [2] 12.1% | [3] -0.1% | [4] 2.6% | [5] 3.5% | [6] -2.8%

CCC(c1ccc(CN(C)C)c(O)c1)C(CC)c1ccc(CN(C)C)c(O)c1 (stereo not given)
inactive: [1] 5.7% | [2] 1.35% | [3] -11.4% | [4] -12.9% | [5] -2.55% | [6] 2.75%

COC(=O)[C@]1(C)CCC[C@@]2(C)[C@H]1CC=C1C=C(C(C)C)CC[C@@H]12
inactive: [1] 50% | [2] 1.15% | [3] 22.8% | [4] 4.6% | [5] -1.95% | [6] 24.4%

C=CC1=C(C)C2=NC1=CC1=NC(=CC3=C(C)C4=C(O)CC(=C5NC(=C2)C(C)C5CCC(=O)OC)C4=N3)C(CC)=C1C (stereo not given)
inactive: [1] 8.85% | [2] -1.5% | [3] 19.4% | [4] 3.65% | [5] -2.05% | [6] 22.2%

S=C(Nc1cccc2ccccc12)N1CCCCC1
inactive: [1] 51.7% | [2] 39% | [3] 50.7% | [4] 18.1% | [5] 61% | [6] 35.7%

COc1ccc(OC)c(C(=O)c2cccc(C(=O)c3cc(OC)ccc3OC)n2)c1
inactive: [1] 20.9% | [2] 6.25% | [3] 42.5% | [4] -21.8% | [5] -30.4% | [6] 20.6%

COc1cccc(NC(=O)N/C(=C/c2ccc(N(CCC#N)CCC#N)cc2)NC(=O)c2cc([N+](=O)[O-])ccc2Cl)c1
inactive: [1] 30.8% | [2] 16% | [3] -3.15% | [4] -10.1% | [5] -6.8% | [6] 36.5%

COc1cc(CC2COC(=O)[C@@H]2Cc2ccc(O)c(OC)c2)ccc1O (stereo not given in full)
inactive: [1] -29.7% | [2] -18.9% | [3] -23.4% | [4] 1.25% | [5] 6.55% | [6] 3.1%

CCCCCCCCCCCCOC(=O)NCCCl
inactive: [1] -53% | [2] -106% | [3] -57% | [4] -224% | [5] -27.6% | [6] -60.1%

CC1(C)COC(=O)/C1=C/C#N
inactive: [1] 5.1% | [2] 2.6% | [3] -1.5% | [4] -38.5% | [5] -12.4% | [6] 12.3%

Cc1ccc(/C=N/n2c(Cc3ccccc3)n[nH]c2=O)cc1
inactive: [1] 16.9% | [2] 5.1% | [3] 3.65% | [4] 11.8% | [5] 4.25% | [6] 25.6%

Cc1ccc(C2SC(N)=Nc3c2c(C)nn3C(=O)c2ccncc2)cc1 (stereo not given)
inactive: [1] -27.6% | [2] -33.2% | [3] -20% | [4] -21.7% | [5] -28% | [6] -23.6%

COC(=O)C1=NOC(COc2ccc([N+](=O)[O-])cc2)C1 (stereo not given)
inactive: [1] 9.4% | [2] -2.9% | [3] 20.4% | [4] -8.55% | [5] -1.65% | [6] 19.1%

N=C(Oc1ccccc1)c1ccccc1
inactive: [1] -1.95% | [2] -22.3% | [3] -12.6% | [4] -28.7% | [5] -13.1% | [6] 6.45%

O=C(CSc1nc(-c2ccccc2)c(-c2ccccc2)[nH]1)NNC(=S)Nc1ccccc1
inactive: [1] 6.45% | [2] 0.5% | [3] -7.15% | [4] -26.3% | [5] 54.5% | [6] 3%

O=C(c1ccccc1)c1oc(CO)cc(=O)c1O
inactive: [1] -1% | [2] -12% | [3] -4.35% | [4] -48.1% | [5] -3.9% | [6] -16.1%

N#Cc1c(-c2ccc(Cl)cc2)c(C#N)c(=O)n(NS(=O)(=O)c2ccccc2)c1O
inactive: [1] 17.5% | [2] 46.9% | [3] 41.7% | [4] 48% | [5] 47% | [6] 50.2%

COC1OC(=O)c2ccccc21 (stereo not given)
inactive: [1] 12.2% | [2] -16.2% | [3] -2.1% | [4] -0.7% | [5] -2.45% | [6] 12.8%

O=S(=O)(O)C(O)C(F)(F)C(F)(F)C(F)(F)F (stereo not given)
inactive: [1] 16.2% | [2] -1.75% | [3] 22.9% | [4] -37.8% | [5] -30.6% | [6] 19.9%

Cc1ccc(CNC(=S)NC2CCCCC2)cc1C
active: [1] 87.6% | [2] 96% | [3] 94.2% | [4] 83.5% | [5] 90% | [6] 96.3%

O=C(Oc1ccc(C(=O)c2ccc(C(=O)c3ccc(OC(=O)c4cccc(Br)c4)cc3)cc2)cc1)c1cccc(Br)c1
inactive: [1] 11.2% | [2] 7.15% | [3] -10.7% | [4] -2.35% | [5] 2.65% | [6] 2.15%

COC(=O)C(C)S(=O)(=O)O (stereo not given)
inactive: [1] -12.2% | [2] -2.5% | [3] 9.35% | [4] -80.5% | [5] 2.9% | [6] 0.3%

COc1cc2c(cc1OC)C(=O)/C(=C/c1ccccc1)CC2
inactive: [1] 6.95% | [2] -6.45% | [3] 12.2% | [4] 11.8% | [5] 37% | [6] 28.6%

Cc1cc(Cl)ccc1N=C1NC(=O)C(CC(=O)Nc2cccc(Cl)c2)S1 (stereo not given)
inactive: [1] 28.6% | [2] 15% | [3] -8.85% | [4] 27.6% | [5] 1.8% | [6] 10.2%

NC1C([O-])OC(CO)C(O)C1O.O=C1OC(C(O)CO)C([O-])=C1[OH2+].[Cu+2] (stereo not given)
inactive: [1] -0.4% | [2] -0.15% | [3] -19.6% | [4] -8.25% | [5] -1.55% | [6] -12.8%

CCCCCC(=O)Nc1ccccc1
inactive: [1] 4.95% | [2] -6.3% | [3] 1.7% | [4] -29.4% | [5] -10.9% | [6] -3.25%

O=C(COc1cc(Cl)c(Cl)cc1Cl)Oc1ccccc1
inactive: [1] -0.3% | [2] 4.95% | [3] 7.65% | [4] -8.85% | [5] 8.5% | [6] 3.6%

COC(=O)c1ccc2c(c1)nnn2C(C)=O
inactive: [1] -9.55% | [2] -12.7% | [3] -7.25% | [4] -21.9% | [5] 1.7% | [6] 4.65%

O=C(Nc1ccccc1F)c1c(O)nc2sccn2c1=O
inactive: [1] 50.4% | [2] -2.8% | [3] 38.5% | [4] -4.15% | [5] 38.1% | [6] 34%

C/C(=N/NC(=S)Nc1cccc(Cl)c1)c1cccc(/C(C)=N\NC(=S)Nc2cccc(Cl)c2)n1
inactive: [1] 47% | [2] 46% | [3] 62.6% | [4] 20.3% | [5] 62.4% | [6] 56.9%

O=C(O)COc1cccc2ccccc12
inactive: [1] 5.25% | [2] -18.6% | [3] -0.7% | [4] -24.6% | [5] 1.75% | [6] 14.7%

c1ccc(NP2(Nc3ccccc3)=NP(Nc3ccccc3)(Nc3ccccc3)=NP(Nc3ccccc3)(Nc3ccccc3)=N2)cc1
inactive: [1] -12.2% | [2] 5.55% | [3] -10.4% | [4] 15.2% | [5] 17.1% | [6] -2.2%

CC(C)(Br)CS(=O)(=O)c1ccccc1
inactive: [1] 38.1% | [2] 5.85% | [3] 29.1% | [4] -20.2% | [5] 14.1% | [6] 29.5%

CCC1C(=O)OCc2c1cc1n(c2=O)CCC12OCCO2 (stereo not given)
inactive: [1] 0.1% | [2] -15.1% | [3] -36.8% | [4] -17.6% | [5] -23.8% | [6] -15.6%

C1=NCCN=Cc2ccccc2O/N=N/Oc2ccccc21
inactive: [1] -14.9% | [2] -1.95% | [3] -0.85% | [4] -44.4% | [5] 15.4% | [6] -4.7%
